In PubChem BioAssay (EPA / NIEHS):
The source made the active and inactive calls. The calls were made as follows: active = hit-call score of the fitted dose curve at least 0.9, where 1 is the maximum; inactive = score below 0.9.

Columns and labels:
[1] = ATG_E_Box_CIS: Attagene CIS-FACTORIAL HepG2 Assay for human Enhancer Box (E-box) (AID 2282936); settings: HepG2 E-box cis-reporter transcription, actives raise or lower the signal
Summary of the method: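 Multiplexed CIS reporter system in transiently transfected HepG2 cells measures native transcription factor activity. Reporter RNA after 24 h exposure is profiled by RT-PCR-capillary electrophoresis.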

[2] = ATG_M_61_CIS: Attagene CIS-FACTORIAL HepG2 Assay for M61 Transcription Factor (Internal Marker) (AID 2282937); settings: HepG2 Attagene CIS-FACTORIAL M61 internal marker reporter; actives raise or lower the signal
Summary of the method: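 Readout is reporter mRNA by RT-PCR, fluorescent primer extension and capillary electrophoresis, with gain or loss fitted relative to DMSO. Transfected HepG2 cells carrying endogenous-TF-driven cis reporters were exposed to chemicals for 24 hours.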

[3] = ATG_EGR_CIS: Attagene CIS-FACTORIAL HepG2 Assay for human Early Growth Response 1 (EGR1) (AID 2282938); settings: HepG2 Attagene CIS-FACTORIAL EGR reporter mRNA; actives raise or lower the signal
Summary of the method: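 After 24 h compound exposure, RNA from reporter-transfected HepG2 cells was reverse-transcribed, PCR-amplified, fluorescently labelled and resolved by capillary electrophoresis. EGR1 reporter transcript changes, up or down, were fitted against DMSO, reflecting endogenous transcription-factor activity.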

[4] = ATG_M_19_CIS: Attagene CIS-FACTORIAL HepG2 Assay for M19 Transcription Factor (Internal Marker) (AID 2282939); settings: HepG2 Attagene CIS-FACTORIAL M19 internal marker reporter; actives raise or lower the signal
Summary of the method: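 HepG2 cells transiently transfected with cis-regulated multiplexed reporter units, dosed 24 h. Reporter mRNA quantified by RT-PCR and capillary electrophoresis; internal background marker fitted bidirectionally versus DMSO.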

[5] = ATG_ERE_CIS: Attagene CIS-FACTORIAL HepG2 Assay for Estrogen Response Element (ERE) (AID 2282940); settings: HepG2 ERE cis-reporter, Attagene RNA transcript; actives raise or lower the signal
Summary of the method: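 HepG2 cells transiently transfected with multiplexed cis-element reporter units, measuring endogenous transcription factor activity; ERE reporter mRNA quantified after 24 h exposure by RT-PCR, fluorescent labelling, HpaI digestion and capillary electrophoresis. Bidirectional change versus DMSO.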

[6] = molecular target: Hepatocyte nuclear factor 3-beta (Homo sapiens) (UniProt Q9Y261); test: ATG_FoxA2_CIS: Attagene CIS-FACTORIAL HepG2 Assay for human Forkhead box A2 (FOXA2) (AID 2282942); settings: HepG2 cis-reporter transcription factor activity, 24 h; actives raise or lower the signal
Sequence of Hepatocyte nuclear factor 3-beta (Homo sapiens) (Q9Y261 whole entry, looked up): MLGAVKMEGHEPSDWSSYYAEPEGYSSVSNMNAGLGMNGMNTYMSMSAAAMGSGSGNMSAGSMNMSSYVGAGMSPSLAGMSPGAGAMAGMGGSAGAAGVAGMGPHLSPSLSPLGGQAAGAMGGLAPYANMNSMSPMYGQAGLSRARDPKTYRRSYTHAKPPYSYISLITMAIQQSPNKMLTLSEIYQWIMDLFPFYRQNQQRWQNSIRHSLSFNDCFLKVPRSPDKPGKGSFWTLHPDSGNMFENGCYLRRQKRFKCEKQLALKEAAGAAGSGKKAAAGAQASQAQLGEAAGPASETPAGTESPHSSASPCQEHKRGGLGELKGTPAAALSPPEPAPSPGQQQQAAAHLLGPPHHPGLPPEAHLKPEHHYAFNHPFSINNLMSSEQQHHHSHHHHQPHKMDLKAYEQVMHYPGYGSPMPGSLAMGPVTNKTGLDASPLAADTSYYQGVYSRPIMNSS
Summary of the method: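 Endogenous transcription factor activity is captured via cis-element-driven reporter transcripts in transfected HepG2. Total RNA taken at 24 h post-dosing; labelled RT-PCR products resolved by capillary electrophoresis. Gain or loss fitted versus DMSO.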

[7] = ATG_FoxO_CIS: Attagene CIS-FACTORIAL HepG2 Assay for human Forkhead box O (FoxO) (AID 2282943); settings: HepG2 Attagene cis-reporter, FoxO element, mRNA; actives raise or lower the signal
Summary of the method: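 Values reflect reporter mRNA induction or loss in HepG2 cells 24 h post-dosing, fitted bidirectionally with DMSO as negative control and baseline. Detection used RT-PCR and fluorescence capillary electrophoresis.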

[8] = ATG_GATA_CIS: Attagene CIS-FACTORIAL HepG2 Assay for human GATA Binding Protein (AID 2282944); settings: HepG2 GATA cis-element reporter, Attagene multiplex mRNA; actives raise or lower the signal
Summary of the method: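 HepG2 cells transiently transfected with multiplexed cis-element reporter units measure endogenous GATA activity; after 24 h compound exposure, reporter mRNA quantified by RT-PCR and capillary electrophoresis. Changes fitted in both directions vs DMSO.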

[9] = ATG_GLI_CIS: Attagene CIS-FACTORIAL HepG2 Assay for human Zinc Finger Protein GLI1 (AID 2282945); settings: HepG2, Attagene cis-factorial reporter mRNA, GLI element; actives raise or lower the signal
Summary of the method: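 HepG2 cells transiently transfected with cis-promoter multiplexed reporter units report endogenous transcription factor activity. After 24 h chemical exposure, reporter mRNA was quantified by RT-PCR, 6-FAM labelling, HpaI digestion and capillary electrophoresis, with bidirectional fitting against DMSO.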

[10] = molecular target: Bile acid receptor (Homo sapiens) (UniProt Q96RI1); test: ATG_IR1_CIS: Attagene CIS-FACTORIAL HepG2 Assay for human Nuclear Receptor Subfamily 1 Group H Member 4 (NR1H4), IR1 submotif (AID 2282946); settings: IR1 reporter transcription, actives raise or lower the signal
Sequence of Bile acid receptor (Homo sapiens) (Q96RI1 whole entry, looked up): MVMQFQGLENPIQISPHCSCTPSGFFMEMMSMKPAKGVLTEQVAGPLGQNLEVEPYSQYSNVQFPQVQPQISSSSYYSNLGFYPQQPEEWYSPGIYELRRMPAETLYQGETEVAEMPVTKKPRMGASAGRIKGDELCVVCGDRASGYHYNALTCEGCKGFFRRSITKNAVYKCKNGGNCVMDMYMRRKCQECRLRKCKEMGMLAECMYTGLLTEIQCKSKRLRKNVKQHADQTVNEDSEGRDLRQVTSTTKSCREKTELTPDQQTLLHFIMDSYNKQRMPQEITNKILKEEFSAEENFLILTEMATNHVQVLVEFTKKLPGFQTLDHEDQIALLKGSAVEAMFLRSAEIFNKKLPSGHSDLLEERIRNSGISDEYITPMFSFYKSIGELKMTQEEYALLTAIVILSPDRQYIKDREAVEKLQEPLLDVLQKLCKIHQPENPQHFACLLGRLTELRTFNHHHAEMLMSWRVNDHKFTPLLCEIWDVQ
Summary of the method: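 Transient MRTU transfection, HepG2; 24 h dosing; RNA → RT-PCR → 6-FAM primer extension → HpaI digest → capillary electrophoresis fluorescence. Gain/loss of signal fitted relative to DMSO.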

[11] = ATG_GRE_CIS: Attagene CIS-FACTORIAL HepG2 Assay for human Glucocorticoid Response Elements (GRE) (AID 2282947); settings: HepG2 GRE cis-reporter, Attagene multiplex mRNA; actives raise or lower the signal
Summary of the method: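 Following 24 h chemical exposure of transiently transfected HepG2 cells, total RNA was reverse-transcribed and reporter cDNA amplified, fluorescently labelled and sized by capillary electrophoresis. Signal gain or loss was fitted relative to DMSO vehicle.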

[12] = ATG_ISRE_CIS: Attagene CIS-FACTORIAL HepG2 Assay for human Interferon Regulatory Factor 1 (IRF1) binding to an Interferon-Stimulated Response Element (ISRE) (AID 2282948); settings: HepG2 ISRE cis-reporter (Attagene), mRNA transcription readout; actives raise or lower the signal
Summary of the method: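 Cell-based cis-reporter assay; HepG2; 24 h exposure; reporter mRNA by RT-PCR plus capillary electrophoresis fluorescence; activity in either direction scored relative to DMSO.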

[13] = ATG_M_32_CIS: Attagene CIS-FACTORIAL HepG2 Assay for M32 Transcription Factor (Internal Marker) (AID 2282949); settings: HepG2 Attagene cis-factorial M32 reporter, mRNA; actives raise or lower the signal;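 also: background control marker of the multiplexed CIS panel rather than a real target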
Summary of the method: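 Fluorescent capillary electrophoresis peaks of HpaI-digested, FAM-labelled RT-PCR reporter products give the signal. Source: transiently transfected human liver HepG2 cells, 24 h after chemical dosing; bidirectional fitting against DMSO.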

[14] = ATG_M_06_CIS: Attagene CIS-FACTORIAL HepG2 Assay for M06 Transcription Factor (Internal Marker) (AID 2282950); settings: HepG2 Attagene CIS-FACTORIAL M06 internal marker reporter; actives raise or lower the signal
Summary of the method: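 Internal background marker within multiplexed cis-reporter HepG2 system. Cells transiently transfected, dosed 24 h; reporter mRNA measured by RT-PCR, HpaI digestion and capillary electrophoresis. Bidirectional fit relative to DMSO.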

[15] = molecular target: Hypoxia-inducible factor 1-alpha (Homo sapiens) (UniProt Q16665); test: ATG_HIF1a_CIS: Attagene CIS-FACTORIAL HepG2 Assay for human Hypoxia Inducible Factor 1 (HIF1A) (AID 2282951); settings: HepG2 Attagene cis-factorial HIF1a reporter transcription; actives raise or lower the signal
Sequence of Hypoxia-inducible factor 1-alpha (Homo sapiens) (Q16665 whole entry, looked up): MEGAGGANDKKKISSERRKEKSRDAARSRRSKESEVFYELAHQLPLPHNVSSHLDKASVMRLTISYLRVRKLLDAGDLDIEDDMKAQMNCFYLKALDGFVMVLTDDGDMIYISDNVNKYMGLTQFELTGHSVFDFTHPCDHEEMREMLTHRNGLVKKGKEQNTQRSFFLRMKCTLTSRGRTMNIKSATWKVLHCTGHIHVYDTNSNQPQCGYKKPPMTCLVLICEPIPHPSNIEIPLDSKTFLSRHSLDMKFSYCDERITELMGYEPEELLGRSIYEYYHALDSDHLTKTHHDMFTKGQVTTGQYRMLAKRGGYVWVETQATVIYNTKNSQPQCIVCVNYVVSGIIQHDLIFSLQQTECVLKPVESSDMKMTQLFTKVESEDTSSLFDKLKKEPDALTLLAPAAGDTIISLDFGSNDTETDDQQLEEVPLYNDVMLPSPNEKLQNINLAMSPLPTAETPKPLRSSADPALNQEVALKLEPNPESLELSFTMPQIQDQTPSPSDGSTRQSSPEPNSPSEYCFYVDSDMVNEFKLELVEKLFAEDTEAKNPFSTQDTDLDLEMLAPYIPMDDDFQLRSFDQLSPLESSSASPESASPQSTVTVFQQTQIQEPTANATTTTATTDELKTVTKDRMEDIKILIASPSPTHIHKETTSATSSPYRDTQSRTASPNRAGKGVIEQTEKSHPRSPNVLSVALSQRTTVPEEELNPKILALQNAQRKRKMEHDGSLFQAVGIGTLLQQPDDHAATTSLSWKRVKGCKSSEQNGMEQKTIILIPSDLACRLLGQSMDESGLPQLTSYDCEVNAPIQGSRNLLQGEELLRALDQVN
Summary of the method: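 Activity is fitted in both directions relative to DMSO. Reporter transcripts are read by RT-PCR, fluorescent primer extension and capillary electrophoresis after 24 h chemical treatment. The cells are HepG2 carrying transiently transfected cis-element-driven reporter units responding to endogenous factors.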

[16] = molecular target: Heat shock factor protein 1 (Homo sapiens) (UniProt Q00613); test: ATG_HSE_CIS: Attagene CIS-FACTORIAL HepG2 Assay for human Heat Shock Transcription Factor 1 (HSE) (AID 2282953); settings: HepG2 HSE cis-reporter, Attagene RNA transcription; actives raise or lower the signal
Sequence of Heat shock factor protein 1 (Homo sapiens) (Q00613 whole entry, looked up): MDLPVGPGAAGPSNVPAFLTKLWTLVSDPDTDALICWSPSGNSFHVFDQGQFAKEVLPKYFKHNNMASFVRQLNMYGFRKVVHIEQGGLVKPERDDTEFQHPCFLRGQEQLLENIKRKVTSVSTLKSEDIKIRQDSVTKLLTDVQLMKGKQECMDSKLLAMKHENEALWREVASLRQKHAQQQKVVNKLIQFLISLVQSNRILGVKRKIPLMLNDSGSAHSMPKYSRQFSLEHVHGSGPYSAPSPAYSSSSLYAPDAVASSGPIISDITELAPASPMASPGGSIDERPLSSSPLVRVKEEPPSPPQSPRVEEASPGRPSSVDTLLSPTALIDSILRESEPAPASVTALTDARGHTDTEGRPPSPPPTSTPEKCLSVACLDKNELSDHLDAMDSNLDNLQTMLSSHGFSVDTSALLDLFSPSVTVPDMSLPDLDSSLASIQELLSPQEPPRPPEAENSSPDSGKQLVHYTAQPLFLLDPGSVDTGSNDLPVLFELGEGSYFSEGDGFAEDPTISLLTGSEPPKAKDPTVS
Summary of the method: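 HepG2 cells transfected with cis-promoter reporter units sensing endogenous transcription factor activity; reporter mRNA quantified 24 h post-dose by RT-PCR and capillary electrophoresis of 6-FAM-labelled products. Bidirectional fitting against DMSO.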

[17] = ATG_MRE_CIS: Attagene CIS-FACTORIAL HepG2 Assay for human Metal Responsive Element (MRE) (AID 2282954); settings: HepG2 MRE cis-reporter transcription, Attagene multiplex; actives raise or lower the signal
Summary of the method: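 Step one: transfect HepG2 with cis-regulated reporter units. Step two: dose 24 h. Step three: isolate RNA, RT-PCR, 6-FAM label, HpaI digest, capillary electrophoresis. Fit bidirectionally to DMSO.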

[18] = ATG_PBREM_CIS: Attagene CIS-FACTORIAL HepG2 Assay for human Phenobarbital-responsive Enhancer Module (PBREM) (AID 2282955); settings: HepG2 PBREM cis-reporter, Attagene multiplexed transcription; actives raise or lower the signal
Summary of the method: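 Endogenous transcription factor activity was read from reporter transcripts in transiently transfected human HepG2 liver cells after 24 h dosing. RT-PCR products were fluorescently labelled, HpaI-cut and sized by capillary electrophoresis; activity fitted bidirectionally against DMSO baseline.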

[19] = molecular target: Hepatocyte nuclear factor 6 (Homo sapiens) (UniProt Q9UBC0); test: ATG_HNF6_CIS: Attagene CIS-FACTORIAL HepG2 Assay for human Hepatocyte Nuclear Factor 6 (HNF6) (AID 2282952); settings: HepG2 Attagene cis-factorial HNF6 reporter transcription; actives raise or lower the signal
Sequence of Hepatocyte nuclear factor 6 (Homo sapiens) (Q9UBC0 whole entry, looked up, the tested form may be a part): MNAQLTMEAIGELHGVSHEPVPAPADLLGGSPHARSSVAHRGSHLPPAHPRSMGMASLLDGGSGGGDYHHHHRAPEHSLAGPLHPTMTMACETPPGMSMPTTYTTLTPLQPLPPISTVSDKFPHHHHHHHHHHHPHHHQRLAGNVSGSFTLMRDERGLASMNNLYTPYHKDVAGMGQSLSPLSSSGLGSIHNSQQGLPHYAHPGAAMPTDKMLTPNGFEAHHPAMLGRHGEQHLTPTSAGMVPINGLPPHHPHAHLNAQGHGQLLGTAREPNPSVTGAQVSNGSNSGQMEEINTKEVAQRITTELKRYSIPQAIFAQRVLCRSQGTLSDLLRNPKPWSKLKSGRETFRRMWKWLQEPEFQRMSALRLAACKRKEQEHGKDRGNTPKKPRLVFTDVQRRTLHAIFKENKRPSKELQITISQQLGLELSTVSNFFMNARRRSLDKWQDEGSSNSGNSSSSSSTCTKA
Summary of the method: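 HepG2 cells transiently transfected with cis-element-driven multiplexed reporter units measuring endogenous transcription factor activity. After 24 h exposure, reporter mRNA quantified by RT-PCR, FAM-labelled fragments and capillary electrophoresis; bidirectional fitting versus DMSO.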

[20] = ATG_Ets_CIS: Attagene CIS-FACTORIAL HepG2 Assay for human Erythroblast Transformation Specific (ETS) (AID 2282941); settings: HepG2 ETS cis-reporter transcription, actives raise or lower the signal
Summary of the method: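 Human HepG2 hepatoma cells were transiently transfected with promoter-driven reporter constructs and treated for 24 hours. Reporter transcripts were quantified by RT-PCR with fluorescent primer extension; bidirectional curve fitting used DMSO as reference.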

Measured: AC50

O=C(Nc1cccc(C(F)(F)F)c1)c1cc(Br)cc(Br)c1O
active: [1] 77.6 µM | [3] 25.5 µM | [9] 83 µM | [10] 66.7 µM | [12] 100 µM | [15] 19.9 µM | [16] 46.2 µM | [17] 85.8 µM | [18] 1.89 µM
not listed: [19] | [20]
inactive: all other assays above

CC(C)(c1cc(Br)c(OCCO)c(Br)c1)c1cc(Br)c(OCCO)c(Br)c1
active: [3] 10.5 µM | [4] 44.5 µM | [6] 44.2 µM | [10] 7.14 µM | [11] 44.2 µM | [12] 7 µM | [13] 22.9 µM | [15] 6.89 µM | [19] 42.2 µM | [16] 21.5 µM | [17] 18.4 µM
inactive: [1] | [2] | [5] | [7] | [8] | [9] | [14] | [18]

CC1OC1C1CCC2(C)OC2C1 (configuration not stated)
not listed: [6] | [10] | [13]
inactive: all other assays above

Cc1cc(C)c(C(=O)O)c(C)c1
not listed: [6] | [10] | [13] | [16]
inactive: all other assays above

COc1ccc(NC(C)=O)cc1N
not listed: [6] | [10]
inactive: all other assays above

COC(=O)c1ccc2cc(C(=O)OC)ccc2c1
not listed: [10] | [18] | [20]
inactive: all other assays above

O=S1(=O)OC(c2ccc(O)cc2)(c2ccc(O)cc2)c2ccccc21
active: [5] 53.4 µM
not listed: [10] | [11] | [12]
inactive: all other assays above
